Compound activity from PubChem.
SW480 rerep – DNA re-replication induction in SW480 cells; AID 624297; 340,000 compounds, 1.8% hits; SW480 DNA re-replication, Hoechst DNA content imaging, 48 h; Potency, µM (doses to about 46.1 µM), for the others: at the top dose re-replication activation, usual class: activators; further: % of control where 0% means no effect; nearly all actives have a fitted effect of over 55% in size
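Treated cells incubate 48 hr (37 C, 5% CO2), are stained 40 min with Hoechst, and nuclear fluorescence is enumerated; a rise in nuclei with high DNA signal marks re-replication.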
ELG1 DNA repair – inhibitors of ELG1-dependent DNA repair in HEK293T cells. HEK293T ELG1-luciferase reporter, luminescence, 16 h; DNA damage induced by 5-fluorouridine. Potency, µM (highest dose often 46.1 µM), without a hit: at the top dose activity change, negative = inhibition, usual class: inhibitors. 330,000 compounds, 2.3% hits. AID 504467; further: on the % scale 0 is the no-effect control and ±100 the full control effect; nearly all actives have a fitted effect of over 55% in size
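5-Fluorouridine DNA damage + compound/DMSO, 2,000 cells/well, 16 h, 37 °C/5% CO2. ONE-Glo, 30 min RT, luminescence. Readout = decrease in reporter signal.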
Gal4-VP16 FLuc – counter-screen for ROR gamma inhibitors: Gal4-VP16 reporter; Drosophila S2 Gal4-VP16 UAS-luciferase, luminescence, 20 h; Potency, µM (doses to about 53.6 µM), for the others: at the top dose activity, negative = inhibition, usual class: inhibitors; 310,000 compounds, 3.5% hits; AID 2546;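 further: Gal4-VP16 expression switched on by copper sulfate through the metallothionein promoter; on the % scale 0 is the no-effect control and ±100 the full control effect; nearly all actives have a fitted effect of over 50% in size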
MCF10A rereplic – DNA re-replication induction in MCF 10a cells; MCF 10A DNA re-replication, Hoechst nuclear intensity, 48 h; Potency, µM (top dose mostly 46.1 µM), inactives show at the highest dose activity, positive = re-replication, usual class: activators; 350,000 compounds, 2.9% hits; AID 624296; further: % of control where 0% means no effect; nearly all actives have a fitted effect of over 50% in size
RORg inh – inhibitors of mouse ROR gamma transcriptional activity. P51450. Drosophila S2 Gal4-RORgamma UAS-luciferase reporter, 20 h. Potency, µM (series often up to 53.6 µM), for inactives: top-dose activity change, negative = inhibition, usual class: inhibitors. 310,000 compounds, 5.4% hits; further: on the % scale 0 is the no-effect control and ±100 the full control effect; nearly all actives have a fitted effect of over 60% in size
Target sequence (P51450 whole entry, looked up, the tested form may be a part): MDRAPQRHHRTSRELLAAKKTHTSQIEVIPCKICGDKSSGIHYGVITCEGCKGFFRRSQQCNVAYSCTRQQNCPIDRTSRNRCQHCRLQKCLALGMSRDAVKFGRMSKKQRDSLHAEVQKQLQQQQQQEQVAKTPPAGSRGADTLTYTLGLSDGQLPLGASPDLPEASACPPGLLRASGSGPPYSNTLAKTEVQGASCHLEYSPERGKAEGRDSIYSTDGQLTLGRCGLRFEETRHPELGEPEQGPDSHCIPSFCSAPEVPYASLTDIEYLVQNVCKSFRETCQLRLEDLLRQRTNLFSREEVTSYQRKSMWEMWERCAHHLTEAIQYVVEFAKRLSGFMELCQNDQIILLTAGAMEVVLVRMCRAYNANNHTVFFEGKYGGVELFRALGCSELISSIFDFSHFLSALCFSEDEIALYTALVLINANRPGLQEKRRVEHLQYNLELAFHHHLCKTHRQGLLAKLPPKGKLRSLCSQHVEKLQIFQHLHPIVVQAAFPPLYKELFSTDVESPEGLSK
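Schneider cells (Drosophila), stable Gal4 DBD–ROR gamma + UAS-luc; 1 hr cmpd preincubation; Cu2+ induction 700 uM final; 20 hr ambient; luminescence.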
An asterisk follows results filed as active; ? = inconclusive; · = no result shown; ! = not active in a repeat; [ ] = dose if it differs, or a comment. Rows were chosen to be rich in hits. Some 10% of all compounds tested hit in one or more screens of this group. The call rests on the fitted dose curve; in most records, active means well fitted curve in the direction sought with a large enough effect; inconclusive means small, poorly fitted or top-dose-only effect, or another doubt; inactive means no such curve, though single readings can be large; an effect the other way counts as inactive or inconclusive. Potency means the concentration at half of the fitted maximal effect.

SMILES	SW480 rerep	ELG1 DNA repair	Gal4-VP16 FLuc	MCF10A rereplic	RORg inh
CO/C=C\C=C/c1nnn(-c2ccc(Cl)cc2)n1	-698.3%	?	?	26.7%	4.8%
O=C1/C(=C\c2ccccc2)CCc2c1[nH]c1ccccc21	3.26µM*	?	29.4%[0.365 µM]	?	-21.0%
C=C(CCC(=O)c1ccccc1)C(=O)c1ccccc1	?	-29.7%	11.2µM*	9.2µM*	12.6µM*
COc1ccc(-c2n[nH]c(=S)n2C2CCCCC2)cc1	-2.6%[9.22 µM]	-14.1%	7.08µM*	2.2%	3.16µM*
O=C(CCCn1c(=S)[nH]c2cc3c(cc2c1=O)OCO3)N1CCN(C2CCCCC2)CC1	16.1%	-1.2%	-0.7%	10.7%	?
COC(=O)c1ccc(OCC(O)CN2CCc3cc(OC)c(OC)cc3C2c2ccccc2)cc1 (stereo not given)	24.7%	?	?	20.6µM*	16.0%
COc1ccc(C(=O)/C=C/c2ccccc2)cc1	·	·	-7.0%	·	?
CCCc1c(CC)c(=N)c2ccccc2n1C	-2.7%	-4.0%	-4.1%	11.6%	36.5%
O=C(NCCC(=O)N1CCC2(CC1)NCCc1[nH]cnc12)c1cccc(Br)c1	-2.2%	0.0%	-9.8%	8.0%	-10.9%
COc1ccc(-c2nnc(NC(=O)c3ccc(S(=O)(=O)N4CCCc5ccccc54)cc3)o2)cc1	?	?	0.501µM*	-8.0%	0.282µM*
COc1ccc(-n2c(=O)c3ccccc3n(Cc3ccccc3F)c2=O)cc1OC	10.2%	?	-0.1%	22.9%	24.4%
OCCN1CCN(Cc2cc(Br)cc(Br)c2O)CC1	-0.1%	5.7%	7.1%	-0.4%	0.0%
Cc1ccc2c(NC(=S)NC(=O)c3ccccc3)cccc2n1	-5.1%	?	?	4.5%	15.8µM*
Cc1cccc(OCC(=O)Nc2c3c(nn2C(C)(C)C)CS(=O)(=O)C3)c1	-4.3%	-2.1%	-4.4%	0.7%	20.5%
COc1ccc(CN(Cc2nc3ccccc3c(=O)[nH]2)C(=O)C(C)(C)C)cc1	-0.1%	4.3%	-4.9%	4.0%	12.6µM*
Cc1cc2nc(C)c(=O)n(C)c2cc1C	-2.0%	14.3%	7.4%	1.3%	-13.7%
c1ccc(CN(CC2=NCCN2)c2ccccc2)cc1	0.231µM*!	2.1%	-7.5%	8.7%	-7.2%
CN1C(c2ccc(F)cc2)=CS/C1=C(\C#N)c1nnc2n1-c1ccccc1SC2	-4.5%	?	14.6%	11.6µM*	19.7%
COCCCNC(=O)c1ccc2c(=O)n(Cc3ccc4c(c3)OCO4)c(=S)[nH]c2c1	-13.3%	9.1%	?	5.8%	-28.3%
COc1cc(C[C@@H](C)[C@@H](C)Cc2ccc(O)c(OC)c2)ccc1O	-3.3%	3.9%	·	?	·
CCCCNC(=O)c1cn(CC)c2cc(N3CCN(C)CC3)c(F)cc2c1=O	-9.6%	-14.6%	1.1%	-0.7%	-9.3%
CCCCn1c(-c2csc3c2CCC(C)C3)n[nH]c1=S (stereo not given)	15.4%	-9.1%	2.51µM*	21.0%	0.794µM*
COc1ccc(CNC(=S)Nc2ccc(S(N)(=O)=O)cc2)cc1	10.1%	?	3.3%	4.0%	33.1%
COc1ccc(C(=O)NN2CCOCC2)cc1[N+](=O)[O-]	-25.3%	0.0%	-2.0%	-24.5%	1.1%
CCCCn1c(SCC(=O)Nc2cc(NC(=O)c3ccco3)ccc2C)nc2ccccc2c1=O	0.5%	16.4µM*	-9.5%	?	-40.4%
SMILES	SW480 rerep	ELG1 DNA repair	Gal4-VP16 FLuc	MCF10A rereplic	RORg inh
O=C(O)CCCN1C(=O)/C(=C\c2ccccc2OCc2ccccc2)SC1=S	-3.5%	-3.4%	13.6%	?	16.6%
C[C@@H](NC(=O)c1[nH]cnc1C(=O)Nc1cccc(Cl)c1)c1ccccc1	-7.4%[9.22 µM]	?	·	11.6µM*	·
O=C(NCc1cccs1)C1CCN(c2ccc(S(=O)(=O)N3CCOCC3)cc2Cl)CC1	1.3µM*	18.4µM*	-9.2%	6.51µM*	?
CC(OC(=O)CCCC(=O)Nc1ccc(F)cc1)C(=O)c1ccccc1 (stereo not given)	-64.7%	6.9%	3.8%	0.9%	-2.6%
COc1cc(OC)cc(C(=O)NNC(=O)CCNS(=O)(=O)c2ccc(Br)cc2)c1	-9.4%	-12.7%	·	-7.3%	·
COc1cc(NC(=O)CCCN2C(=O)NC(C)(C)C2=O)cc(OC)c1	-6.8%	15.1%	·	-8.1%	·
N#C/C(=C\c1ccc(Cl)cc1Cl)c1n[nH]c(Cn2cncn2)n1	2.4%	?	-4.1%	-9.3%	-0.3%
Cc1nn(CCCC(=O)NCCCN2CCN(C)CC2)c(=O)c2c1sc1ccccc12	?	8.4%	-1.4%	3.2%	-15.2%
O=C(CNC(=O)c1nc[nH]c1C(=O)N1CCc2ccccc2C1)OCc1ccccc1	-5.3%	-22.9%	?	18.6%	14.1µM*
O=S(=O)(c1cccc(F)c1)N1CCN(c2nc(-c3cccnc3)nc3ccccc23)CC1	-17.3%	10.3µM*	·	?	·
CCOC(=O)Nc1cccc(NC(=O)c2cc(OC)cc(OC)c2)c1	-5.3%	14.6µM*	-18.8%	-1.3%	?
Fc1ccc(NC(=S)N2CCc3ccccc32)cc1	-2.6%	20.5%	?	1.7%	11.2µM*
O=C(NCc1ccco1)c1ccc(CS(=O)Cc2cccc(Cl)c2)o1 (stereo not given)	-3.0%	9.1%	1.3%	-0.2%	2.7%
CC(/C=C/c1ccccc1)=N\NC(=S)NC(C)C	-11.1%	?	?	0.7%	?
O=C(c1ccccc1)c1ccc2ccccc2c1	-7.2%	·	·	?	·
OC(COc1ccccc1)CN1CCCCC1 (stereo not given)	0.2%	·	·	-10.4%	·
Cc1cc(NC(=O)CSc2nc(-c3ccco3)cc(C(F)(F)F)n2)no1	0.731µM*	?	-26.4%	3.26µM*	-3.9%
CC(C)C(O)(CC#CCN1CCCC1)c1ccccc1 (stereo not given)	-5.0%	-12.5%	6.8%	2.1%	-14.7%
O=C(COc1ccc(F)cc1)c1ccc2c(c1)CCCC2	1.1%	·	·	10.3µM*	·
COc1cccc(CNC(=O)c2nnn(CC(=O)Nc3ccc(Br)cc3)c2N)c1	-39.2%	?	?	-1.1%	-43.6%
CC1CCN(C(=O)C2CCN(C(=O)c3cc4sccc4n3Cc3ccc(F)cc3)CC2)CC1	7.8%	16.4µM*	?	?	-14.9%
O=C(NCCCN1CCCC1)c1ccc2c(c1)N(Cc1ccc(F)cc1)C(=O)c1ccccc1S2=O (stereo not given)	-7.5%	5.4%	-13.2%	8.6%	-16.1%
CCc1ccc(C2=CC(c3cc(Br)ccc3F)n3ncnc3N2)cc1 (stereo not given)	?	?	14.1µM*	17.1%	?
